Drawing on publication PMC7862700, “An all-to-all approach to the identification of sequence-specific readers for epigenetic DNA modifications on cytosine”, this text covers binding signal for one sequence.

Holding throughout (test): DAPPL (digital affinity profiling via proximity ligation, sequencing); 10 mM Tris-HCl pH 7.5, 50 mM NaCl, 1 mM DTT, 4% glycerol, room temperature, 30 min; GST-TFs on glutathione beads, 16-mer random dsDNA library, 0.1% formaldehyde crosslink after washing; high values mean tight binding
The target of assay [1] is T1, FLI1 (Homo sapiens, UniProt Q01543 1-452).
T1 sequence: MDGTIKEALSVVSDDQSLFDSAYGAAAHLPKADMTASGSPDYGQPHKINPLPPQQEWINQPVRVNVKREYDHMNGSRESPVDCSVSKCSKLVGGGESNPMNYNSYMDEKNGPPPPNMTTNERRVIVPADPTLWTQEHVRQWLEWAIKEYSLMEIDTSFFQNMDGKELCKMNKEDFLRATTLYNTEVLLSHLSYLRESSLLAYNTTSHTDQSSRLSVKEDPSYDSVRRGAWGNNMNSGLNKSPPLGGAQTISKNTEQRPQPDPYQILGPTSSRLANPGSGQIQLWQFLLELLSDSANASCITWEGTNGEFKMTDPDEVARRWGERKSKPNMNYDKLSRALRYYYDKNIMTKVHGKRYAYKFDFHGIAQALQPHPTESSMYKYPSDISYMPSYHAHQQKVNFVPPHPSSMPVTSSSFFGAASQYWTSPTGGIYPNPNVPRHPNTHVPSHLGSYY
The note with it: protein: recombinant; tags: N-terminal GST; dsDNA, one strand shown. The method, boiled down:
(§1)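 Sequencing on an Illumina NextSeq500 followed washing, crosslinking with 0.1% formaldehyde, proximity ligation (BsaI/T4 ligase, 1 h, 37 °C) and PCR amplification of pools that had been incubated for 30 min at room temperature with 200 nmole of a random double-stranded 16-mer DNA library in Tris/NaCl/DTT/glycerol buffer. Each pool held DNA-barcoded human transcription factors, expressed in yeast as GST fusions and captured on glutathione beads, plus a tag-only sample. Binding signal is a hexamer's read frequency for a factor divided by its frequency in the tag-only sample.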

The target of assay [2] is T2, ELK1 (Homo sapiens, UniProt P19419 1-428).
T2 sequence: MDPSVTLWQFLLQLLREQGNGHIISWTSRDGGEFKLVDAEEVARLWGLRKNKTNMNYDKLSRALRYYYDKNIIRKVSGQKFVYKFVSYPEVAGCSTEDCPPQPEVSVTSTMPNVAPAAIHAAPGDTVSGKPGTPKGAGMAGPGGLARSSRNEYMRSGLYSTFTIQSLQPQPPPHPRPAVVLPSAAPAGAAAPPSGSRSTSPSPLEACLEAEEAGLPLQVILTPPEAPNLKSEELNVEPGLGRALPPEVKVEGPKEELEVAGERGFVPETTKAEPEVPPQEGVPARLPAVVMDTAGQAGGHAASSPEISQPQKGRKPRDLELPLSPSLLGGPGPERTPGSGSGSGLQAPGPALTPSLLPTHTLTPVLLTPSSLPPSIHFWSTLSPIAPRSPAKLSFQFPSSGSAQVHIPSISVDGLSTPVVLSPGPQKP
The note with it: protein: recombinant; tags: N-terminal GST; dsDNA, one strand shown. Summed up: as §1

The target in assay [3] is T3, GABPA (Homo sapiens, UniProt Q06546 1-454).
T3 sequence: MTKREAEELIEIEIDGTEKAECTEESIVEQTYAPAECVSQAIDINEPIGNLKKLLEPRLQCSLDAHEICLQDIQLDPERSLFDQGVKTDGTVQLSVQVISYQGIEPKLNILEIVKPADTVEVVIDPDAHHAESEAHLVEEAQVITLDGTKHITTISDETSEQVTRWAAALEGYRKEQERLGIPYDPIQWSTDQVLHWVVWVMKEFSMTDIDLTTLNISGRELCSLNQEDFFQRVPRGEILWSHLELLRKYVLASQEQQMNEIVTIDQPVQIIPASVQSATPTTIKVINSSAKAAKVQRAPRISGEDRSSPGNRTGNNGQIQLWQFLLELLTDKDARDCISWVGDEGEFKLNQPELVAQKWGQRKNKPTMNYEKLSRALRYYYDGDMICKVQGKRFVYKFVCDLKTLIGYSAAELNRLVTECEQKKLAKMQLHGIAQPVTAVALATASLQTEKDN
The note with it: protein: recombinant; tags: N-terminal GST; dsDNA, one strand shown. The method, boiled down: as §1

Assay [4] has as its target T4, ERG (Homo sapiens, UniProt P11308 1-479).
T4 sequence: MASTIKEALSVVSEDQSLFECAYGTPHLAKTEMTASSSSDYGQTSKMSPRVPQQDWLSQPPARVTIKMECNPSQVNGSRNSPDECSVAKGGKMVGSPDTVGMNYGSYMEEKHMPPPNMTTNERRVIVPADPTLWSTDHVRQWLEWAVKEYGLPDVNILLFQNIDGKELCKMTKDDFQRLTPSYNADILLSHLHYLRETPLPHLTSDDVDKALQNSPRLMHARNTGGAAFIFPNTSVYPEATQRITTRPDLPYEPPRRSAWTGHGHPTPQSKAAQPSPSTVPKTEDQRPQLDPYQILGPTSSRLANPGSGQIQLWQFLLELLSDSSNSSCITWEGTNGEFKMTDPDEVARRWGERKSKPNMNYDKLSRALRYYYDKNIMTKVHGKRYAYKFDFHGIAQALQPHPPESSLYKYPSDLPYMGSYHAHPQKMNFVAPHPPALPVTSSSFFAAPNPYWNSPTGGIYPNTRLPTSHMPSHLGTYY
To be noted: protein: recombinant; tags: N-terminal GST; dsDNA, one strand shown. The method, boiled down:
as §1

Assay [5] addresses ELF1 (Homo sapiens, UniProt P32519 1-619). To be noted: protein: recombinant; tags: N-terminal GST; dsDNA, one strand shown. Summed up: as §1
Assay [6] has as its target T5, EHF (Homo sapiens, UniProt Q9NZC4 1-300).
T5 sequence: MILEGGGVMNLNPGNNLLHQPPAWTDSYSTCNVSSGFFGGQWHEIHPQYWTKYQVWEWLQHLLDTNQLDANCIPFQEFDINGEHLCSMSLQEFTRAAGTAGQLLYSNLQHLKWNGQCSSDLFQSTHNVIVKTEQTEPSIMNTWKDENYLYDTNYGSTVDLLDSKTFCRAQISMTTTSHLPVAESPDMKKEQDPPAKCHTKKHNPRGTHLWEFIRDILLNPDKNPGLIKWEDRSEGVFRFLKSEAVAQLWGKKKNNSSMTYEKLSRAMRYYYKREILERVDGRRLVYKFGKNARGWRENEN
To be noted: protein: recombinant; tags: N-terminal GST; dsDNA, one strand shown. Summed up:
as §1

Assay [7] has as its target SPI1 (Homo sapiens, UniProt P17947 1-270). To be noted: protein: recombinant; tags: N-terminal GST; dsDNA, one strand shown. The method, boiled down: as §1
Assay [8] concerns the target SPIB (Homo sapiens, UniProt Q01892 1-262). To be noted: protein: recombinant; tags: N-terminal GST; dsDNA, one strand shown. Summed up: as §1
Assay [9] concerns the target T6, ELK3 (Homo sapiens, UniProt P41970 1-407).
T6 sequence: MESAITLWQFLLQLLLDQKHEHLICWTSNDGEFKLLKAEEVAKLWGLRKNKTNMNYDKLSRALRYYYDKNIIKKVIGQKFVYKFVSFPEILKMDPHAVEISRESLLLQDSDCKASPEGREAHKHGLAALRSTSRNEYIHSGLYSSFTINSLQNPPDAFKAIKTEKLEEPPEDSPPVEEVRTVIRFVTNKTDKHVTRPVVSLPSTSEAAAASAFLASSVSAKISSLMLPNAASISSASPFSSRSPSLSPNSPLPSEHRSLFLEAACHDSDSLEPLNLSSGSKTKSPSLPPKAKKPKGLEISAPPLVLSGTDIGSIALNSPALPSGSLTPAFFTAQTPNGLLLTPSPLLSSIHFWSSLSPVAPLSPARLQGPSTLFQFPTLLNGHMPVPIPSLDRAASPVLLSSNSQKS
To be noted: protein: recombinant; tags: N-terminal GST; dsDNA, one strand shown. The method, boiled down:
as §1

The target of assay [10] is T7, FEV (Homo sapiens, UniProt Q99581 1-238).
T7 sequence: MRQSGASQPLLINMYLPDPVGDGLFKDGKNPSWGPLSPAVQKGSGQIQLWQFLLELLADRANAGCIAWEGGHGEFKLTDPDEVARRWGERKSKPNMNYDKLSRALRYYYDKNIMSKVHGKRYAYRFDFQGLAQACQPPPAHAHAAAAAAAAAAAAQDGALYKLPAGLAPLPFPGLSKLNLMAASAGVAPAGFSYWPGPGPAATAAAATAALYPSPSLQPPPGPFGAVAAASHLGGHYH
The note with it: protein: recombinant; tags: N-terminal GST; dsDNA, one strand shown. The method, boiled down: as §1

For assay [11], the target named is ETV5 (Homo sapiens, UniProt P41161 1-510). The note with it: protein: recombinant; tags: N-terminal GST; dsDNA, one strand shown. Summed up: as §1
Assay [12] deals with HSF1 (Homo sapiens, UniProt Q00613 1-529). To be noted: protein: recombinant; tags: N-terminal GST; chain copies: 3; dsDNA, one strand shown. Summed up:
as §1

Assay [13] has as its target T8, SPIC (Homo sapiens, UniProt Q8N5J4 1-248).
T8 sequence: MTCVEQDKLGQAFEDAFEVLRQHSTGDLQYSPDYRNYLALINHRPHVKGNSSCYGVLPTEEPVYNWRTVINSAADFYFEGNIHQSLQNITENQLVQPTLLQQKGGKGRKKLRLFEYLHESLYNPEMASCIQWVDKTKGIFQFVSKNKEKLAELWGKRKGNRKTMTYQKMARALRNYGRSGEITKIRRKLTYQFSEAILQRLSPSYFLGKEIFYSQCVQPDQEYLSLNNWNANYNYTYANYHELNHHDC
To be noted: protein: recombinant; tags: N-terminal GST; dsDNA, one strand shown. The method, boiled down: as §1

The target in assay [14] is ELF4 (Homo sapiens, UniProt Q99607 1-663). The note with it: protein: recombinant; tags: N-terminal GST; dsDNA, one strand shown. The method, boiled down:
as §1

In assay [15] the target is T9, ELK4 (Homo sapiens, UniProt P28324-2 1-405).
T9 sequence: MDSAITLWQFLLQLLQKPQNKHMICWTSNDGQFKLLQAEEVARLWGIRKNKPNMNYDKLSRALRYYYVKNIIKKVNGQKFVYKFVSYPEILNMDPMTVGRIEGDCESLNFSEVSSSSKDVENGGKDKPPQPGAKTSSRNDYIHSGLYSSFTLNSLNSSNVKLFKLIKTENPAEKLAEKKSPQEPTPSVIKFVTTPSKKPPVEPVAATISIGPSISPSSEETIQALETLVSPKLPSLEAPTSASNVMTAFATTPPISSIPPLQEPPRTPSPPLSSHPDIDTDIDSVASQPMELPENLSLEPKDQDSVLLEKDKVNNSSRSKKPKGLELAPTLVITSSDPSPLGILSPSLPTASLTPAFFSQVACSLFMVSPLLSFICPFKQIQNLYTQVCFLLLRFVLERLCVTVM
To be noted: protein: recombinant; tags: N-terminal GST; dsDNA, one strand shown. Summed up:
as §1

For assay [16], the target named is T10, ETV2 (Homo sapiens, UniProt O00321 1-342).
T10 sequence: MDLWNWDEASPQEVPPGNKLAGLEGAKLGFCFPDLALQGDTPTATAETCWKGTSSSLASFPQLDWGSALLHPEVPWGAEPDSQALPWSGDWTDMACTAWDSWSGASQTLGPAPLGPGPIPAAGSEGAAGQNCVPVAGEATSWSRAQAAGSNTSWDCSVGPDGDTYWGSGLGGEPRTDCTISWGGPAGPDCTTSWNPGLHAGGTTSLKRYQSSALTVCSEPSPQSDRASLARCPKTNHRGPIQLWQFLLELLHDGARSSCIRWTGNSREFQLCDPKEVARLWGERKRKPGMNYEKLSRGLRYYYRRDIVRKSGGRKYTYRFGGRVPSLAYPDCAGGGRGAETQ
The note with it: protein: recombinant; tags: N-terminal GST; dsDNA, one strand shown. Summed up:
as §1

The target in assay [17] is T11, ELF3 (Homo sapiens, UniProt P78545 1-371).
T11 sequence: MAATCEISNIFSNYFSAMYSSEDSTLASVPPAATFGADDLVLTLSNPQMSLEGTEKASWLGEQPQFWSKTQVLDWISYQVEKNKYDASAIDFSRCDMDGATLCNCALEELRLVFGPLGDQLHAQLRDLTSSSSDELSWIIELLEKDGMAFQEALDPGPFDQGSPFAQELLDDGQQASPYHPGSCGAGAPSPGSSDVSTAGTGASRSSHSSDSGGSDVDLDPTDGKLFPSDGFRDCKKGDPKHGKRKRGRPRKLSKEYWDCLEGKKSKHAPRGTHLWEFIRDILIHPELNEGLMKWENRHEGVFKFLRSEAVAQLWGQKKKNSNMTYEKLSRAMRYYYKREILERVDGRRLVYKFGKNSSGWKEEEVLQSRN
The note with it: protein: recombinant; tags: N-terminal GST; dsDNA, one strand shown. Summed up:
as §1

The target in assay [18] is CRX (Homo sapiens, UniProt O43186 1-299). To be noted: protein: recombinant; tags: N-terminal GST; dsDNA, one strand shown. Summed up:
as §1

CRX, sequence (O43186 whole entry): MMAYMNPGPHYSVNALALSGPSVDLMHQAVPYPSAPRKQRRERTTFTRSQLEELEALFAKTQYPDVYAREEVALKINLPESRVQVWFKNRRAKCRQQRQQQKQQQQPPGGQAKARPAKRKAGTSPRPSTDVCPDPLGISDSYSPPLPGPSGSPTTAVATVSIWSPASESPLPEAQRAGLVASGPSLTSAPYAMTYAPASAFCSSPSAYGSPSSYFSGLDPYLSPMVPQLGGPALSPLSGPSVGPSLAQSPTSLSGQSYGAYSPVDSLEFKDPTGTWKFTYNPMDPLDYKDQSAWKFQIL
SPIB, sequence (Q01892 whole entry): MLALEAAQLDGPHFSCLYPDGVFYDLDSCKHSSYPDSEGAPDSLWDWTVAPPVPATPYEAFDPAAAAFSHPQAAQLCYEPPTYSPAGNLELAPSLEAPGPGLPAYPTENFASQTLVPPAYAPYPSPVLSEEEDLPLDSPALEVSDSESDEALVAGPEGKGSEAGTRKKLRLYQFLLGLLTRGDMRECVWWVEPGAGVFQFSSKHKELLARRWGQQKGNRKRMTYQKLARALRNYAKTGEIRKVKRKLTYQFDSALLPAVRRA
ELF4, sequence (Q99607 whole entry): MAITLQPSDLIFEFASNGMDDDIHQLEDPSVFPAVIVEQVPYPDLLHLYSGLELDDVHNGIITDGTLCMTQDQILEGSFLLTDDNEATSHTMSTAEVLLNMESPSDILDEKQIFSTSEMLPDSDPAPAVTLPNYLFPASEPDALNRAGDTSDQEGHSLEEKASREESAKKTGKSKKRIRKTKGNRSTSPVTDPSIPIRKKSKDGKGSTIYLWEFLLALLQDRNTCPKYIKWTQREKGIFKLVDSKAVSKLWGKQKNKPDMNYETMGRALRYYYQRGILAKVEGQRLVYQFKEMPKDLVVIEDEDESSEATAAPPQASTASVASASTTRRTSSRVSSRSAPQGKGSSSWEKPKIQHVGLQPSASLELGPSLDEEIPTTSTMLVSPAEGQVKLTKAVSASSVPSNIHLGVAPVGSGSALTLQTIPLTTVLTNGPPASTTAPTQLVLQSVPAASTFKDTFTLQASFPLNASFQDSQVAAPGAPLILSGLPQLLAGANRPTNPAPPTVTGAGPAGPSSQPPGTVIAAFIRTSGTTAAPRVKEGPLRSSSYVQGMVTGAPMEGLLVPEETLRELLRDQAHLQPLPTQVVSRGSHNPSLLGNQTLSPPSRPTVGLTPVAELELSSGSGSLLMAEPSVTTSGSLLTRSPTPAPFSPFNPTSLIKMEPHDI
ETV5, sequence (P41161 whole entry): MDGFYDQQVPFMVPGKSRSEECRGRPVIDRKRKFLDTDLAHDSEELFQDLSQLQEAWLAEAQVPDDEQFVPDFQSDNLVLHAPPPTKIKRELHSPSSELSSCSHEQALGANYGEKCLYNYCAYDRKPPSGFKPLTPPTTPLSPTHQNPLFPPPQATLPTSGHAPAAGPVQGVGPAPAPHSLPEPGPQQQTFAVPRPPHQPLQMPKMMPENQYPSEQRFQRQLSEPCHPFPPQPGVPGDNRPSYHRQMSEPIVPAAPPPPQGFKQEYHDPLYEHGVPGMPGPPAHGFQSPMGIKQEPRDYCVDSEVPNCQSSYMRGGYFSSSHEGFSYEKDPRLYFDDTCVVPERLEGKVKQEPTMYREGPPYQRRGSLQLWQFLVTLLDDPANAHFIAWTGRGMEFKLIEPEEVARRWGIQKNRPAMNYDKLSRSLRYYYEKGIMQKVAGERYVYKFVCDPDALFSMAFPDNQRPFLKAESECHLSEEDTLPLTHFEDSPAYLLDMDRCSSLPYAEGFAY
HSF1, sequence (Q00613 whole entry): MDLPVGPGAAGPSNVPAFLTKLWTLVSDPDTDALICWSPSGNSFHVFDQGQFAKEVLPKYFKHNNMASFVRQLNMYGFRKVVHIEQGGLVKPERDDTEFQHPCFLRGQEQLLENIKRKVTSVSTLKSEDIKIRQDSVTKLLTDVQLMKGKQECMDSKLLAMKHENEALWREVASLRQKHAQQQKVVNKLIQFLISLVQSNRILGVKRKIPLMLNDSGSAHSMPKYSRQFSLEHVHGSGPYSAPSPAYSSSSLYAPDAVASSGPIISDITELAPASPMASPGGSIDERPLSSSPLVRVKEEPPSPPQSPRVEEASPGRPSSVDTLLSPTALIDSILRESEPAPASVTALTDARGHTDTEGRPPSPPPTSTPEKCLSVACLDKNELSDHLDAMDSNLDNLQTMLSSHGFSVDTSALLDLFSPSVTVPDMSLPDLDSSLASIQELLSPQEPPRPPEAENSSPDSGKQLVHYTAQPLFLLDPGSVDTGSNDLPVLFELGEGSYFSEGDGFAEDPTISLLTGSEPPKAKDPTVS
ELF1, sequence (P32519 whole entry): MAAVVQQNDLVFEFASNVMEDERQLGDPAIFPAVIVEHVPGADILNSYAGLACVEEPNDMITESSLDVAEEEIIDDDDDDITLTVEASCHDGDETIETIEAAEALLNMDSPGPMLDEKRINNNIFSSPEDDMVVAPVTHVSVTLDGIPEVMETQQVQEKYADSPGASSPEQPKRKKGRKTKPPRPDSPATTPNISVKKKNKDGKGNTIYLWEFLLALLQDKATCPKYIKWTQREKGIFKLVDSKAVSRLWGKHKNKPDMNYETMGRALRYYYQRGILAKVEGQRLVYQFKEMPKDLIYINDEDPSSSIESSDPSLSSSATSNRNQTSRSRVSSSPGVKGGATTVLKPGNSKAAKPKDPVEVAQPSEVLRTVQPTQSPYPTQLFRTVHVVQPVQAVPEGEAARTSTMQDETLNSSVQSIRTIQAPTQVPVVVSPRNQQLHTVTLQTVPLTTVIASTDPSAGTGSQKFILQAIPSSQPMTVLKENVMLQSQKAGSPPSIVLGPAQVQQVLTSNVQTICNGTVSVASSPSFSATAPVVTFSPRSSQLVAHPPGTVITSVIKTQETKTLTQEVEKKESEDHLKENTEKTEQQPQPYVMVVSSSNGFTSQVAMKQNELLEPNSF

Consider TCCCAG, for which the binding signal in assay [1] was 1.05 fold enrichment (6-mer frequency, TF over GST control); in [2] it was 1.09 fold enrichment (6-mer frequency, TF over GST control); in [3] it was 1.08 fold enrichment (6-mer frequency, TF over GST control); in assay [4], 1.07 fold enrichment (6-mer frequency, TF over GST control); in assay [5], 1.08 fold enrichment (6-mer frequency, TF over GST control); in assay [6], 1.1 fold enrichment (6-mer frequency, TF over GST control). Further, the binding signal in assay [7] was 1.11 fold enrichment (6-mer frequency, TF over GST control); in assay [8], 1.08 fold enrichment (6-mer frequency, TF over GST control); in [9], 1.11 fold enrichment (6-mer frequency, TF over GST control); in [10] it was 1.08 fold enrichment (6-mer frequency, TF over GST control); in assay [11], 1.06 fold enrichment (6-mer frequency, TF over GST control); in assay [12], 1.16 fold enrichment (6-mer frequency, TF over GST control). For the same sequence, the binding signal in [13] is 1.01 fold enrichment (6-mer frequency, TF over GST control); in [14], 1.15 fold enrichment (6-mer frequency, TF over GST control); in assay [15] it was 1.25 fold enrichment (6-mer frequency, TF over GST control); in assay [16] it was 1.02 fold enrichment (6-mer frequency, TF over GST control); in assay [17] it was 1.14 fold enrichment (6-mer frequency, TF over GST control); in assay [18], 1.19 fold enrichment (6-mer frequency, TF over GST control).
